The results in this text go back to PubChem BioAssay (NCATS).

Results filed as inconclusive are left out. Calls of active or inactive are those of the source. Unless noted, the call rests on the fitted dose curve; in most records, active means well fitted curve in the direction sought with a large enough effect; inconclusive means small, poorly fitted or top-dose-only effect, or another doubt; inactive means no such curve, though single readings can be large; an effect the other way counts as inactive or inconclusive.

The nature of assay [1]: qHTS Assay for Identification of Small Molecule Agonists for NFkB Signaling Pathway. (AID 624478).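 Further: compounds tested together with TNF alpha at its EC50 of 10 pM; 0% is about no effect.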 In a few lines: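 ME-180 cervical carcinoma, stable NFkB-RE beta-lactamase reporter; 1000 cells/well, overnight attachment; cpd + TNF alpha 10 pM final, 5 h 37 C; LiveBLAzer 2 h RT; FRET 460/530 nm, ex 405 nm.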
Assay [2] is described as follows: qHTS Assay for Identification of Small Molecule Antagonists for NFkB Signaling Pathway. (AID 624479; calls by dose curve;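 further: pathway stimulated with TNF alpha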; further: potency means the concentration at half of the fitted maximal effect). A general note: qHTS replaces the single test concentration by a dilution series.
The nature of assay [3]: Cell Proliferation Assay against the TMD8 Cell Line (AID 651645).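 Further: cells exposed to compound for 48 h before reading.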 As to conditions: TMD8 DLBCL cell line proliferation/viability; at 46.1 µM (top of the series) unless noted. Put shortly: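 Cell viability of the ABC DLBCL line TMD8 is measured by CellTiter-Glo luminescence following a 48-hour incubation with compound. Percent activity uses DMSO as 100% and 9.2 uM bortezomib (final) as 0%.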

A short description of assay [4]: Cell Proliferation Assay against the HBL1 Cell Line (AID 651646).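 Further: cells exposed to compound for 48 h before reading.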 The settings on record: HBL1 DLBCL cells; at 46.1 µM (top of the series) unless noted. In a few lines: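 500 log-phase HBL1 cells per well in phenol red-free RPMI with 5% FBS were treated with compounds for 48 h at 37 °C, 5% CO2. Viability was read by CellTiter-Glo luminescence, normalized to DMSO (100%) and 9.2 uM bortezomib final (0%).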

A short description of assay [5]: Cell Proliferation Assay against the TMD8 Cell Line (Caspase readout at 16 hrs) (AID 651712). Put shortly: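 TMD8 cells (500/well) in phenol-red-free RPMI with glutamine, 5% FBS, were exposed to compounds for 16 h at 37 °C. Caspase 3/7 activation was read by Caspase-Glo luminescence; percent activity normalised to DMSO (0%) and 9.2 uM bortezomib final (100%).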
A short description of assay [6]: Cell Proliferation Assay against the TMD8 Cell Line (Caspase readout at 8 hrs) (AID 651713).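 Further: 0% = DMSO and 100% = 9.2 µM bortezomib caspase signal.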 Put shortly:
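Seed log-phase TMD8 cells, add compound by pin tool, incubate 8 h at 37C under 5% CO2, equilibrate to room temperature, add Caspase-Glo, wait 15 min, read luminescence; percent activity uses DMSO and 9.2 uM bortezomib controls.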

The nature of assay [7]: qHTS assay for small molecule activators of the nuclear factor-kappa B (NF-kB) signaling pathway (AID 651749; active means well fitted activation curve with a large enough effect in the signal ratio; the % refers to the signal ratio; further: % of control where 0% means no effect). As to conditions: NF-kB-bla ME-180 cells, beta-lactamase FRET ratio, 16 h; stronger effect = higher value. Put shortly: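 Screening used 2,000 ME-180 reporter cells per well exposed to pinned compound (23 nL) or DMSO; after 16 hr at 37C, beta-lactamase expression under NF-kB control was assessed through FRET.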

Assay [8] in a line: qHTS for small molecule inhibitors of Yes1 kinase: Counter Assay (AID 686950).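 Further: no kinase present so only ADP-Glo detection of a fixed ADP amount is tested; luminescence from ADP-Glo reporting ADP in a fixed ATP and ADP mixture; 0% = DMSO wells with ATP plus ADP and -100% = ATP-only wells without ADP.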 In a few lines:
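Enzyme-free ADP-Glo interference check: compounds were preincubated 20 min in buffer, then an ATP/ADP mix (0.08 mM ATP, 0.02 mM ADP final) was added for 60 min at room temperature before two-step ADP-Glo luminescence detection.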

Assay [9] addresses Arylsulfatase A (Homo sapiens) (UniProt P15289). Kind of assay: qHTS screen for enhancers of Arylsulfatase A (ASA1): LOPAC Validation Assay (AID 720538). Further: 0% is about no effect. The settings on record: outcome: dose series up to 57.5 µM. Put shortly:
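Cell-based enhancement test: residual ASA activity in SV40-transformed I179S patient fibroblasts is measured by pNCS turnover (0.5mM final, 14h, room temperature) following 48h compound incubation; higher fluorescence indicates activation.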

A short description of assay [10]: qHTS for compounds that reverse cellular toxicity of Amyloid beta (A-beta) peptide in yeast: LOPAC Validation Assay (AID 720559).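 Further: plate controls were DMSO for no effect and equimolar ferric chloride plus clioquinol rescue for full effect.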 Put shortly: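 Here, A-beta-toxic yeast grow with test compounds at 30 C for 48 hr before optical density at 600 nm is recorded; data are normalized against DMSO and the FeCl3-clioquinol control.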
The nature of assay [11]: qHTS for Activators of Parkin Expression: LOPAC Validation Assay (NLuc Reporter) (AID 720572;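 further: 0% = DMSO and 100% = positive control compound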). Put shortly:
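Neuronal line stably carrying a FLuc/NLuc coincidence reporter under the Parkin promoter, seeded 24 h, then dosed in 7-point series for 24 h at 37 C. NLuc luminescence read after FLuc; normalized to DMSO and positive control (100%).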

For assay [12], the target named is Tyrosine-protein kinase Yes (Homo sapiens) (UniProt P07947). Kind of assay: qHTS for small molecule inhibitors of Yes1 kinase: Primary Screen (AID 686947). Further: nearly all actives have a fitted effect of over 60% in size. Further: potency means the concentration at half of the fitted maximal effect. In a few lines: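 Yes1 (4 nM) preincubated 20 min with compound, then 60 min room-temperature reaction with 0.1 mM ATP and 0.3 mg/mL poly(E4Y) in pH 7.5 Tris, 10 mM MgCl2. ADP measured by ADP-Glo luminescence, normalised to enzyme/no-enzyme controls.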

A short description of assay [13]: qHTS assay for small molecule agonists of the antioxidant response element (ARE) signaling pathway (AID 651741; active means well fitted activation curve with a large enough effect in the signal ratio; the % refers to the signal ratio; further: potency means the concentration at half of the fitted maximal effect). In a few lines:
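Compounds in DMSO are pinned onto HepG2 ARE-bla cells (2,000/well) that were preincubated 5 h; plates stay 16 h at 37 C, then beta-lactamase activity is detected with LiveBLAzer B/G substrate by fluorescence.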

The target in assay [14] is Peroxisome proliferator-activated receptor alpha (Homo sapiens) (UniProt Q07869). The experiment in a line: qHTS assay for small molecule agonists of the peroxisome proliferator-activated receptor alpha (PPARalpha) signaling pathway (AID 651778). Further: % of control where 0% means no effect. The settings on record: PathHunter PPARalpha complementation, chemiluminescence, 6 h; stronger effect = higher value. In a few lines:
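Cells plated at 2,000/well and held overnight at 37 C, 5% CO2, then compound added by pin tool for 6 hr; after PathHunter detection reagent and 60 min at room temperature, chemiluminescence from enzyme complementation was read.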

Sequence of Tyrosine-protein kinase Yes (Homo sapiens) (P07947 whole entry, looked up): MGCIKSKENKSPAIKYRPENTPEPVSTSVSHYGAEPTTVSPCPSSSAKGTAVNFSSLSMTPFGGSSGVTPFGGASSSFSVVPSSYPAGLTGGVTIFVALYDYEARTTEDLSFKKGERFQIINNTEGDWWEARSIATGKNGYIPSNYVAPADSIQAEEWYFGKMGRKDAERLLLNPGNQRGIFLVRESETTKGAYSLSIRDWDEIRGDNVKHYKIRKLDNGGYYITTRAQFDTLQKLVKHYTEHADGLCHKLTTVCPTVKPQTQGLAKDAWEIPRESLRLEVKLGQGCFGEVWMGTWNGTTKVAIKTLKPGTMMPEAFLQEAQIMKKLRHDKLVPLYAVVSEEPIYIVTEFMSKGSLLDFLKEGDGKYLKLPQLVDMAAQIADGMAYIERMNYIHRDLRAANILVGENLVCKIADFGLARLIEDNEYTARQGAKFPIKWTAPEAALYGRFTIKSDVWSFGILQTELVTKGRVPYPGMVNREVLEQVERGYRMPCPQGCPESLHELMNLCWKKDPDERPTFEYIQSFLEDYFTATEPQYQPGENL
Sequence of Peroxisome proliferator-activated receptor alpha (Homo sapiens) (Q07869 whole entry, looked up): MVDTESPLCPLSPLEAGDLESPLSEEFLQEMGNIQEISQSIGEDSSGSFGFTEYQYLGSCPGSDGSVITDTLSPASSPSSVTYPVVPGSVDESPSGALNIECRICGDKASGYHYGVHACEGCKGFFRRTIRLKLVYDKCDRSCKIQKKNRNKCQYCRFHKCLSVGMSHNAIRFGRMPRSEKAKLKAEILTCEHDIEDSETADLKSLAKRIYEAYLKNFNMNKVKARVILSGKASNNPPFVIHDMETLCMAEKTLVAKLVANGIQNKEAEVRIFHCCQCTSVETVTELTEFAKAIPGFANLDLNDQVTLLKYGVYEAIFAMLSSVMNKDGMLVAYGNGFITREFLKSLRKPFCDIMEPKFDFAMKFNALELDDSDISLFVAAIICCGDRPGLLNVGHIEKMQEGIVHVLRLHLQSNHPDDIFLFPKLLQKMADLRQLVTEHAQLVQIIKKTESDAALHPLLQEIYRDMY
Sequence of Arylsulfatase A (Homo sapiens) (P15289 whole entry, looked up): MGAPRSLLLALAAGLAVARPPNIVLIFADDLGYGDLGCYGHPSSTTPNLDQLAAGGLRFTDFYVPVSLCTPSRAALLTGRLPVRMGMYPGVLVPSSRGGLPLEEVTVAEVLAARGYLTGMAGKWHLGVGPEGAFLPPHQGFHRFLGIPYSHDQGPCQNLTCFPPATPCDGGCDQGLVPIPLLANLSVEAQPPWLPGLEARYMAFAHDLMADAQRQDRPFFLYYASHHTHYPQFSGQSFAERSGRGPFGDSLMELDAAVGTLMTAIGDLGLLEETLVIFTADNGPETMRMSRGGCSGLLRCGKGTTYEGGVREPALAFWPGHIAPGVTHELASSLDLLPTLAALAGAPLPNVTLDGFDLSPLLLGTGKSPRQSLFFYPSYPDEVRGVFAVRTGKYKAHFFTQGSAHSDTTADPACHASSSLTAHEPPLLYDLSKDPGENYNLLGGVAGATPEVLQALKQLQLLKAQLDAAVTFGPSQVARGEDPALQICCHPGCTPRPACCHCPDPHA

As for `CC(C)(Sc1ccc(CCN(CCCCC2CCCCC2)C(=O)NC2CCCCC2)cc1)C(=O)O`, the outcome in assay [1], in assay [8], in assay [9] and in assay [10] was inactive. For the same compound, the Potency in assay [2] was 21.1 µM (active). Besides, in [3], the viability (% of control) stood at 92.1%. Besides, the viability, percent of control in [4] was 13.8%. Besides, the Potency entry in assay [5], in [6] and in assay [11] was “inactive” each time. In assay [7], the activation was 7.6% (inactive).

Turning to `CCc1cc(Nc2nccc(-c3c(-c4ccc(OC)c(C(=O)Nc5c(F)cccc5F)c4)nc4ccccn34)n2)c(OC)cc1N1CCC(N2CCN(S(C)(=O)=O)CC2)CC1`, the compound was classed as inactive in assay [1] and in [8]. Besides, the Potency entry in assay [2], in assay [5] and in assay [6] was “inactive” throughout. In addition, the viability (% of control) in assay [3] stood at 78.7%. Besides, the viability, percent of control in assay [4] amounted to 87.3%.

With `Cc1cc(Nc2nc(N[C@@H](C)c3ncc(F)cn3)ncc2Cl)n[nH]1`, the call in assay [1] and in assay [8] was inactive. Also, the Potency entry in assay [2], in assay [5] and in assay [6] was “inactive” throughout. For the same compound, the viability (% of control) in assay [3] is 105%. Besides, in assay [4], the viability, percent of control came out at 138%. In addition, the Potency in [12] is 0.772 µM (active).

As for `CCN(c1ccccc1)c1cc(NC)[n+](C)c(C)n1`, the outcome in assay [1] and in assay [8] was inactive. In addition, the Potency result in assay [2], in assay [5], in assay [6] and in assay [12] was “inactive” in each case. In addition, the viability (% of control) in assay [3] turned out to be 99.5%. The viability, percent of control in assay [4] turned out to be 87.8%.

For `Cc1cc([C@@H](C)Nc2ccccc2C(=O)O)c2nc(N3CCOCC3)cc(=O)n2c1`, the outcome in [1] and in [8] was inactive. In addition, the Potency entry in assay [2], in assay [5], in assay [6] and in assay [12] was “inactive” throughout. In addition, in assay [3], the viability (% of control) turned out to be 14.9%. Further, the viability, percent of control in assay [4] is 45.6%.

In the case of `COc1ccc2nc(S(=O)Cc3ncc(C)c(OC)c3C)[nH]c2c1` (stereo not given), the call in [1] and in assay [8] was inactive. Also, the Potency result in assay [2], in [5], in assay [6] and in assay [12] was “inactive” each time. In assay [4], the viability, percent of control was determined as 89.4%. Also, the Potency in [13] is 27.3 µM (active). Further, the activation in [7] is -0.714% (inactive). The max response in assay [14] is 6.65% (inactive).

Turning to `COc1ccc2c3n(c(=NC(=O)c4cccnc4)nc2c1OC)CCN3`, the compound was called inactive in assay [1] and in assay [8]. The Potency result in assay [2], in assay [5], in [6] and in assay [12] was “inactive” throughout. The viability, percent of control in assay [4] amounted to 39.3%.

Turning to `NC(=O)C1CCCc2c1[nH]c1ccc(Cl)cc21` (stereo not given), the outcome in assay [1] and in [8] was inactive. In addition, the Potency entry in assay [2], in assay [5] and in assay [6] was “inactive” in each case. For the same compound, the viability (% of control) in assay [3] was found to be 94.1%. Moreover, the viability, percent of control in assay [4] is 73.1%.

Consider `CC(C)(C)OC(=O)CN(Cc1ccc(Cl)cc1)Cc1ccc([N+](=O)[O-])s1`, for which the result in assay [1] and in [8] was inactive. Also, the Potency result in assay [2] and in assay [6] was “inactive” each time. Moreover, the viability (% of control) in [3] was 7.07%. The viability, percent of control in assay [4] was 47%.

Turning to `CCOc1ccn(-c2ccc(F)cc2)c(=O)c1C(=O)Nc1ccc(Oc2ccnc(N)c2Cl)c(F)c1`, the outcome in assay [1] and in assay [8] was inactive. Moreover, the Potency is 16.8 µM (active) in assay [2] and 1.94 µM (active) in assay [12]. For the same compound, in assay [3], the viability (% of control) was determined as 53.5%. The viability, percent of control in assay [4] was found to be 68.6%.

Turning to `N#CC[C@H](C1CCCC1)n1cc(-c2ncnc3[nH]ccc23)cn1`, the compound was called inactive in assay [1] and in assay [8]. In addition, in assay [2], the Potency is 16.8 µM (active). In addition, the viability (% of control) in [3] amounted to 33.1%. In addition, in [4], the viability, percent of control was 65.7%. Besides, the Potency result in assay [5] and in [6] was “inactive” each time.
